RXFP1 antag: antagonists of human relaxin receptor RXFP1. Q9HBX9. HEK293-RXFP1, relaxin-stimulated cAMP HTRF, 30 min; stronger effect = lower value. activity change, negative = inhibition, % at 57.5 µM. actives 0.59% (n = 350,000). AID 1259400;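 active = activity change of -60% or lower, but not beyond a set lower limit; inconclusive = change between -60% and -40%, or beyond the set limit; inactive = change above -40%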; also: % is scaled to controls: 0 for no effect and ±100 for the full control effect
PTHR1 ag: agonists of human PTHR1 parathyroid hormone receptor. Q03431. HEK293 GP2 PTHR1 cells, GloSensor cAMP luminescence, 1 h. Potency, µM (top dose mostly 115 µM), for inactives: at the highest dose activation, hits mostly activators. actives 0.075% (n = 410,000); also: potency is read from the fitted curve at half-maximal effect; nearly all actives have a fitted effect of over 55% in size
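HEK-293-derived GP2 cells expressing PTHR1 and a GloSensor cAMP reporter, 3,000/well, plated overnight, given luciferin plus IBMX (each 0.5 mM as added) for 1 h at 37 °C, then compound for 1 h at 37 °C. Luminescence was read after 15 min at room temperature.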
TSHR antagonist: human thyrotropin receptor antagonism. P16473. TSHR-expressing cells, TSH-stimulated cAMP HTRF, 2 h; stronger effect = lower value. activity change, negative = inhibition, % at 11.5 µM. actives 0.2% (n = 330,000). AID 504810;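 active = activity change below a set negative limit, meaning inhibition stronger than a set level, cut at about -70% in these data; inconclusive = activity change between two set negative limits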; also: % is scaled to controls: 0 for no effect and ±100 for the full control effect
Target sequence (P16473 whole entry, looked up): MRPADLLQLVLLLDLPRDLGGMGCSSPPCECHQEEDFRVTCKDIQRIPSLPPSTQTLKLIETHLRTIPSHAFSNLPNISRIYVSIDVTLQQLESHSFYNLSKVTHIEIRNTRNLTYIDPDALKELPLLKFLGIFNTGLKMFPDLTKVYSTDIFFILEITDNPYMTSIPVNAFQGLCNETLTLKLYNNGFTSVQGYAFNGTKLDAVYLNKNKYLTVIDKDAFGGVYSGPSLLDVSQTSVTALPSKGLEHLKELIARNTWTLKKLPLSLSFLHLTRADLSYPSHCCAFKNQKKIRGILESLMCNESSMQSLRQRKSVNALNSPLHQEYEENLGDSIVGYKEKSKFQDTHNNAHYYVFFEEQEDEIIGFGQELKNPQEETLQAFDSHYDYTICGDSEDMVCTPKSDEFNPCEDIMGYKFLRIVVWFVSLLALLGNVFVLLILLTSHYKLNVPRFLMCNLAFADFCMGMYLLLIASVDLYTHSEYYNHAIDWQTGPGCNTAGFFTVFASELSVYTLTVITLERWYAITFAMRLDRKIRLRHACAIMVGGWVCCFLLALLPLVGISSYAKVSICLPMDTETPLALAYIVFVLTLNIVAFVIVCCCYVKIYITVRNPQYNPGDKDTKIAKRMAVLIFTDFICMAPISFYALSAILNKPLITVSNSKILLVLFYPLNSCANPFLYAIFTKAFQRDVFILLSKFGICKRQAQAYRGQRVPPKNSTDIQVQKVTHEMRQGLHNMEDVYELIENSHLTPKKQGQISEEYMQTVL
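Read-out is FRET at 665 nm (cryptate excitation 337 nm) from a cryptate-tagged anti-cAMP antibody, competed by cell cAMP against cAMP-d2. Compounds are tested on freshly harvested TSHR cells challenged with 4nM TSH (EC80) for 2 hours at 37 deg C.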
NPSR antagonist: antagonists of human neuropeptide S receptor cAMP signaling | Q6W5P4 | CHO-NPSR cells, cAMP TR-FRET, antagonist mode | Potency, µM (doses to about 38.3 µM), for the others: top-dose activity change, negative = inhibition, usual class: inhibitors | actives 1% (n = 220,000); also: potency is read from the fitted curve at half-maximal effect; % is scaled to controls: 0 for no effect and ±100 for the full control effect; nearly all actives have a fitted effect of over 50% in size
TCR act: T cell receptor activation; 330,000 tested, under 10 active; Potency, µM (series often up to 9.22 µM), without a hit: at the highest dose activation of IL-2 secretion, actives largely listed as activators; primary human leukocytes, anti-CD3, IL-2 HTRF, 48 h; AID 504894; also: % of control where 0% means no effect
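1) Mix primary human leukocytes, a-CD3 beads and compound. 2) Incubate 48 hr. 3) Add HTRF IL-2 reagents (a-IL-2-K, a-IL-2-d2).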
RXFP1 agonist: agonists of human relaxin receptor RXFP1. Q9HBX9. HEK293T-RXFP1 cAMP TR-FRET, 30 min; response scale: percent of porcine relaxin response, buffer zero. Potency, µM (titrated, usually from 57.5 µM), for inactives: top-dose activation, hits mostly activators. actives 0.3% (n = 370,000). AID 2676; also: potency is read from the fitted curve at half-maximal effect; % is scaled to controls: 0 for no effect and ±100 for the full control effect; nearly all actives have a fitted effect of over 60% in size
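HEK293 cells stably expressing RXFP1, treated 30 min at 37C with compounds plus PDE4 inhibitor Ro 20174; cAMP measured by HTRF TR-FRET. Normalized to buffer and 29 nM porcine relaxin; EC50 by Hill fit.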
An asterisk follows results filed as active; i = inactive; u = inconclusive; x = no result shown; [ ] = dose if it differs, or a comment. The full list was thinned out, with hits kept by preference. Unless noted, calls follow the shape of the dose curve; as a rule, active = well fitted curve in the direction sought with a large enough effect; inconclusive = small, poorly fitted or top-dose-only effect, or another doubt; inactive = no such curve, though single readings can be large; an effect the other way counts as inactive or inconclusive.

SMILES | RXFP1 antag | PTHR1 ag | TSHR antagonist | NPSR antagonist | TCR act | RXFP1 agonist
O=C1NC(=O)N(Cc2ccccc2)C(=O)/C1=C/c1cnc(-c2ccccc2)nc1 | -28 | -18% | 12 | 10µM* | -2% | 0%
CN(C)c1ncc(/C=C2/C(=O)NC(=S)N(C3CCCCC3)C2=O)cn1 | x | x | -10 | 10µM* | x | 0%
Nc1ncnc2c1ncn2[C@@H]1O[C@H](COP(=O)(O)CP(=O)(O)O)[C@@H](O)[C@H]1O | x | i | x | x | 2% | x
ClCCCN1CCN(c2cccc(Cl)c2)CC1 | 14 | x | x | x | x | x
CC(C)Oc1cccc(NC(=O)c2ccccc2C(F)(F)F)c1 | -25 | x | x | x | x | x
COc1ccc(N/N=C/c2c(O)n(-c3ccc(C)c(C)c3)c(=O)[nH]c2=O)cc1 | -14 | i | 1 | -10% | 2%[46.1 µM] | 0%
CCN1/C(=C/C=C/C2=[N+](CC)c3ccccc3C2(C)C)C(C)(C)c2ccccc21 | u | -67% | x | x | x | x
CCC(=O)O[C@@H]1C=C2CCC3C(CCC4(C)C3CC[C@@H]4OC(=O)CC)C2CC1 (stereo partly specified) | -16 | x | x | x | x | x
CC(C)c1ccc(N2C(=O)NC(=O)/C(=C/c3cnc(-c4ccccc4)nc3)C2=O)cc1 | -10 | -9% | -10 | -23%[46.1 µM] | 6%[46.1 µM] | 2%
CN1/C(=C\C=C\C2=[N+](C)c3ccc4ccccc4c3C2(C)C)C(C)(C)c2ccccc21 | x | x | -93* | 7.9µM* | x | 17%
COC(=O)C1CN(C#N)N(c2ccc(Cl)cc2)C12c1ccccc1-c1ccccc12 (stereo unspecified) | -16 | -26% | -47 | 7.9µM* | -2%[46.1 µM] | 0%
COc1ccc(C(=O)N2CCN(c3nc4c(OC)cccc4s3)CC2)cc1OC | -9 | -36% | x | x | x | 0%
Cc1cccc(NP(=O)(Oc2ccccc2)Oc2ccccc2)c1C | -64* | -39% | 6 | x | 1% | 0%
CCNC(=O)[C@H]1O[C@@H](n2cnc3c(N)ncnc32)[C@H](O)[C@@H]1O | x | -24% | -4 | 15% | -8% | 1.3µM*
CC(C)CN(CC(C)C)c1ccc(C=C2C(=O)NC(=S)NC2=O)cc1[N+](=O)[O-] | -63* | -24% | 13 | u | 6% | 0%
CN1C(=O)C(Cc2ccsc2)C(=O)N(C)C1=O | -4 | 28µM* | -6 | -7%[46.1 µM] | 0% | 2%
C[C@H]1[C@@H]2Cc3ccc(O)cc3[C@]1(C)CCN2C | 11 | x | x | x | x | x
CN1CCN(c2ccc([N+](=O)[O-])c3no[n+]([O-])c23)CC1 | -87* | -33% | -97* | 10µM* | 0% | 4%
O=C1NC(=O)N(Cc2ccc(F)cc2)C(=O)/C1=C/c1cccs1 | -74* | -26% | 2 | -19% | -4% | 2%
Cc1cc([N+](=O)[O-])c2ccccc2[n+]1[O-] | -8 | -16% | -19 | 10µM* | 2% | 0%
CN1C(=O)NC(=O)/C(=C\C=C\c2ccccc2[N+](=O)[O-])C1=O | -38 | -45% | 1 | 10µM* | -5% | 2%
Nc1ccc(C2(c3ccc(N)cc3)c3ccccc3-c3ccccc32)cc1 | -80* | -18% | -102* | 6% | -8%[46.1 µM] | 0%
CN1C(=O)C(Cc2ccccc2)C(=O)N(C)C1=O | -3 | i | x | x | 5% | x
S=C(SSC(=S)N1CCCCC1)N1CCCCC1 | 33 | x | x | x | x | x
COc1cc(CC(C)N)cc2c1OCO2 (stereo unspecified) | 17 | x | x | x | x | x
COc1cc(CCN)c(OC)cc1Br | -6 | x | x | x | x | x
O=c1[nH]c2cc(Cl)ccc2n1C1CCNCC1 | 17 | x | x | x | x | x
Cc1ccccc1[N+](=O)[O-] | x | -13% | 16 | x | 10% | 0%
Cc1ccc(-n2c(O)c(/C=N/Nc3ccccc3)c(=O)[nH]c2=O)cc1C | -70* | -4% | 5 | 17% | 3% | 0%
O=C1NC(=O)N(Cc2ccccc2Cl)C(=O)/C1=C/c1cccs1 | -6 | -49% | 4 | -26% | -2% | -1%
